# Inconclusive results are not listed. Entries that show only a call come without a potency. Unmarked numbers belong to inactive results. Calls of active or inactive are those of the source. Calls follow the shape of the dose curve; as a rule, active = well fitted cell-killing curve with a large enough effect in the repeat runs; inconclusive = weak or mixed curves, or effect the other way; inactive = flat fitted curve, though single readings scatter.
# Test: qHTS RealTime-Glo MT Cell Viability Assay in HEK293 cells - 24 hour (AID 1224886); also: top concentration of the series differs between compounds; nearly all actives have a fitted effect of over 50% in size
# Conditions: RealTime-Glo luminescence; series mostly up to 76.8 µM
# Text: National Center for Advancing Translational Sciences [NCATS]
# NIH Chemical Genomics Center [NCGC]
# U.S. Environmental Protection Agency [EPA]
# National Institutes of Environmental Health Sciences [NIEHS]
# National Toxicology Program [NTP]
# U.S. Food and Drug Administration [FDA]
# Measure of cell viability is critical in the cell-base assay. Analysis of cell viability is necessary for the characterization of cell responses to cytotoxic drugs and environmental stress. A RealTime-Glo MT Cell Viability Assay to monitor cell viability in real time of continues cell culture during 40 hours of compound treatment was used to screen Tox21 10K library compounds in Hek293 cells. The RealTime-Glo MT Cell Viability Assay is a nonlytic, homogeneous, bioluminescent method to measure cell viability in real time using a simple, plate-based method. The assay involves adding NanoLuc luciferase and a cell-permeant prosubstrate to cells in culture. Viable cells reduce the proprietary prosubstrate to generate a substrate for NanoLuc luciferase. This substrate diffuses from cells into the surrounding culture medium, where it is rapidly used by the NanoLuc Enzyme to produce a luminescent signal. The signal correlates with the number of viable cells, making the assay well suited for cytotoxicity studies.
# Tox21 Assay Protocol Summary:
# The mixture of Hek293 cell suspension and reagents were dispensed at 600cells/6 ul/well in 1536-well tissue culture treated black solid bottom plates using a Multidrop dispenser. After the assay plates were incubated at a 37 C/5% CO2 incubator for 5 hours, 23 nL of compounds dissolved in DMSO, positive and negative controls was transferred to the assay plate by a pintool work station. The plates were incubated at 37 C for 40 hours. The luminescence intensity were measured at 0h, 8h, 16h, 24h, 32h and 40h time points using ViewLux plate reader during compound treatment.
Compound,Potency,"activity change, negative = cytotoxicity"
NS(=O)(=O)c1cc(C(=O)NN2C[C@H]3[C@H]4CCC(C4)[C@H]3C2)ccc1Cl,inactive,–
COCCCOCCCOC,inactive,–
O=C(c1ccccc1)C1CCCCC1,inactive,–
Nc1c[n+](N2CCOCC2)no1,inactive,–
C=COCC1CCC(CO)CC1 (stereo not given),inactive,–
CC(=O)OCC(=O)[C@@]1(O)CC[C@H]2[C@@H]3CCC4=CC(=O)CC[C@]4(C)[C@H]3C(=O)C[C@@]21C,inactive,–
COc1ccccc1OCC(O)CN1CCN(CC(=O)Nc2c(C)cccc2C)CC1 (stereo not given),inactive,–
NC(CSCC(=O)O)C(=O)O (stereo not given),inactive,–
C[C@H]1C[C@@H](O)CC(C)(C)C1,inactive,–
COC(=O)c1cc(C(=O)OC)cc(S(=O)(=O)O)c1,inactive,–
CC1(C)CO[C@@H](CC(=O)O)CN1,inactive,–
O=Cc1cccc([N+](=O)[O-])c1,inactive,–
CCc1cccc2c(CCO)c[nH]c12,inactive,–
CCOC(=O)c1ccc(C)cc1,inactive,–
CO/N=C(/C(=O)N[C@@H]1C(=O)N2C(C(=O)OCOC(=O)C(C)(C)C)=C(C)CS[C@H]12)c1csc(N)n1,inactive,–
CC(C)CCCC(C)N (stereo not given),inactive,–
CC(C)NCC(O)c1ccc(NS(C)(=O)=O)cc1 (stereo not given),inactive,–
N#Cc1ccc(C2CCCc3cncn32)cc1 (stereo not given),inactive,–
CC[N+](C)(C)c1cccc(O)c1,inactive,–
Oc1ccc(C2CNCCc3c2cc(O)c(O)c3Cl)cc1 (stereo not given),inactive,–

Compound,Potency,"activity change, negative = cytotoxicity"
FC1(F)C(F)(F)C(F)(F)C2(F)C(F)(F)C(F)(F)C(F)(F)C(F)(F)C2(F)C1(F)F (stereo not given),inactive,–
C[N+](C)(C)CC(O)CC(=O)[O-] (stereo not given),inactive,–
CC(=O)CC(C)C,inactive,–
C[C@](N)(Cc1ccc(O)cc1)C(=O)O,–,0.918% [at 6.97 µM]
CCCN(CCC)CCc1cccc2c1CC(=O)N2,inactive,–
N[C@@H](C(=O)N[C@@H]1C(=O)N2C(C(=O)O)=C(Cl)CS[C@H]12)c1ccccc1,–,7.93% [at 6.97 µM]
O=C(O)COc1nn(Cc2ccccc2)c2ccccc12,inactive,–
CN1CCC(=C2c3ccccc3CC(=O)c3sccc32)CC1,inactive,–
COc1nc(N)nc2c1ncn2[C@@H]1O[C@H](CO)[C@@H](O)[C@@H]1O,inactive,–
Cc1cc(O)cc2c1O[C@](C)(CCC[C@H](C)CCC[C@H](C)CCCC(C)C)CC2,inactive,–
CCCCCCCCCCCCN(CCCCCCCCCCCC)CCCCCCCCCCCC,inactive,–
COC(=O)CC(C)=O,inactive,–
COC(C)(C)CCCC(C)CC=O (stereo not given),inactive,–
CC(C)(C)c1nnc(NS(=O)(=O)c2ccccc2)s1,inactive,–
CCN(CC)CCOCCOC(=O)C1(c2ccccc2)CCCC1,inactive,–
CCCCCCCCS(=O)(=O)Cl,inactive,–
COC(=O)[C@@H](N)Cc1ccc(O)c(O)c1,inactive,–
O=C1CC2CC1C1CCCC21 (stereo not given),inactive,–
CCC(=O)OC(C)c1ccccc1 (stereo not given),inactive,–
Cc1[nH]c(=O)c(C#N)cc1-c1ccc2nccn2c1,inactive,–
